A selection: hits, their analogues and other compounds. The true share with any hit is near 4.8%.
SMARCA2 act = SMARCA2 (BRM) function activators, primary screen, cell-based, luminescence, high throughput | MG213 cells, MMTV-luciferase reporter, dexamethasone, overnight | activation, % at 9.1 µM | 1% of 370,000 active; in the data active = activation above about 7.8%
DAX1 inh-1 = DAX1 (NR0B1) inhibitors, primary screen, cell-based, HEK293, Gal4-DAX1, luciferase luminescence; inhibition, % at 6.75 µM; Nuclear receptor subfamily 0 group B member 1 (Homo sapiens), P51843; HEK293 Gal4-DAX1 luciferase reporter; 0.99% of 340,000 active;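 active = inhibition above the mean over all tested compounds plus 3 SD, cut at about 4.2% in these data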;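 note: inhibition shows as a rise in luminescence from relieved DAX1 repression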
Target sequence (P51843 207-470 limits assumed): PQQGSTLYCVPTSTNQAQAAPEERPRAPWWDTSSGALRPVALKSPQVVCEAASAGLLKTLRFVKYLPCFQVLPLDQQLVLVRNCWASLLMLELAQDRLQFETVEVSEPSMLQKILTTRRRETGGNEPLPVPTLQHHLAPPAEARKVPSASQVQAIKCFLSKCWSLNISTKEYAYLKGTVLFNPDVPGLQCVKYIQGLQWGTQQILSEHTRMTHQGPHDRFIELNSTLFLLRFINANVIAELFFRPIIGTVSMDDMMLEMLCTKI
DAX1 inh-2 = DAX1 (NR0B1) inhibitors on StAR promoter, primary screen, cell-based, luminescence, SF-1 (NR5A1), full-length DAX-1. HEK293T StAR-luciferase reporter, SF-1/DAX-1 repression relief. inhibition, % at 6.8 µM. 1.1% of 370,000 active. AID 652010, 2013;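 active = inhibition above the mean over all tested compounds plus 3 SD, cut at about 3.6% in these data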;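 note: higher inhibition means more luminescence from relief of DAX-1 repression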
ssDAF-12 act = S. stercoralis DAF-12 nuclear receptor activators, primary screen, cell-based, luminescence, HEK293, GRIP1 co-expression, lit1-tk-luc | Nuclear hormone receptor DAF-12 (Strongyloides stercoralis) | AID 652126, 2013 | HEK293 ssDAF-12/GRIP1 lit1-tk-luc reporter; % of 3 µM dafachronic acid response | 1% of 370,000 active | activation, % at 6.8 µM;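 active = activation above the mean over all tested compounds plus 3 SD, cut at about 0.9% in these data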
hcDAF12 agonist = H. contortus DAF-12 nuclear receptor activators, primary screen, cell-based, luminescence, HEK293, lit1-tk-luc reporter; activation, % at 6.8 µM; HEK293 hcDAF-12 lit1-tk-luc reporter; 0% DMSO, 100% Δ7-dafachronic acid; 1.4% of 370,000 active; AID 652067, 2013;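 active = activation above the mean of all tested compounds plus 3 SD, cut at about 5.5% in these data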
hgDAF-12 ag = H. glycines DAF-12 receptor agonists, primary screen, cell-based, luminescence, HEK293, GAL4 fusion, UAS-luciferase | activation, % at 6.8 µM | Nuclear hormone receptor DAF-12 (Heterodera glycines), GAL4 fusion | 1.8% of 370,000 active | HEK293 GAL4-hgDAF12 UAS-luciferase reporter, agonist luminescence; normalized to butyrate control;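 active = activation above a cutoff set at the mean of all screened compounds plus 3 SD, cut at about 10% in these data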
SMARCA2 act conf = SMARCA2 (BRM) function activators, confirmation, cell-based, luminescence, triplicate. activation, % at 9.1 µM. 30% of 3,500 active. shares compounds with SMARCA2 act. AID 652260, 2013. MG213 cells, MMTV-luciferase with dexamethasone, overnight; MG213 cells expressing E1A, Rb sequestered; DMSO wells 0%, reference activator 100%;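 active = activation above its plate's cutoff, the mean activation of tested wells plus 3 SD, cut at about 7.9% in these data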
GAL4-VP16 Luc = GAL4-VP16 luciferase reporter activation, counter-screen for SMARCA2 (BRM) activator project, cell-based, pG5luc, luminescence, high throughput; shares compounds with SMARCA2 act; HEK293 GAL4-VP16 pG5luc reporter; scaled: DMSO wells 0%, SAHA wells 100%; activation, % at 9.1 µM; 41% of 3,500 active; AID 686939, 2013;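 active = activation above the solvent-only control well mean plus 3 SD, averaged across control plates, cut at about 5.2% in these data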
Each line names hits and unclear results; the compound was inactive in the other large screens (follow-up assays come after a bar, where shown).

CCOC(=O)c1sc(NC(=O)CCN2CCN(C)CC2)c(C(=O)OCC)c1C	SMARCA2 act 8.4 | SMARCA2 act conf inactive | GAL4-VP16 Luc inactive
O=c1c2ccccc2sn1-c1cccc(Cl)c1	SMARCA2 act 12.9 | SMARCA2 act conf inactive | GAL4-VP16 Luc inactive
CCc1ccc(NC(=O)c2n[nH]c(=O)c3ccccc23)cc1	SMARCA2 act 8.6 | SMARCA2 act conf inactive | GAL4-VP16 Luc 6.3
CCCn1cnc2scc(-c3ccc(OC)cc3)c2c1=O	none
COc1ccc(-n2nc3c(N4CCC(C(=O)NCc5cccc(C)c5)CC4)nnc(C)c3c2C)cc1	SMARCA2 act 14 | SMARCA2 act conf 17 | GAL4-VP16 Luc inactive
O=C(Nc1ccc(C(=O)NCCCN2CCN(c3ccc(F)cc3)CC2)cc1)C1=CSCCO1	none
COc1ccccc1Oc1c(C)oc2c(CN3CCN(C)CC3)c(O)ccc2c1=O	none (no result: DAX1 inh-1)
O=C(/C=C/c1c(Cl)cccc1Cl)NCCc1ccccc1	SMARCA2 act 11 | SMARCA2 act conf inactive | GAL4-VP16 Luc inactive
CC(=O)Nc1ccc(NC(=O)CCOc2cc(C)ccc2C)cc1	none
CCOc1ccc(N=C(C)C2=C(O)c3ccccc3C2=O)cc1	SMARCA2 act 19 | SMARCA2 act conf 8.5 | GAL4-VP16 Luc 12
Cc1cc(NC(=O)c2ccccc2)no1	none
CCOC(=O)CSc1cccc2cccnc12	SMARCA2 act 9.4 | SMARCA2 act conf inactive | GAL4-VP16 Luc inactive
O=S(=O)(NCc1cccnc1)c1ccc(Cl)c(Cl)c1	none
CC1CCc2c(sc(/N=C/c3ccco3)c2C(N)=O)C1 (configuration not stated)	SMARCA2 act 8.8 | SMARCA2 act conf inactive | GAL4-VP16 Luc 6.2
c1ccc(OCc2nnc3sc(C4COc5ccccc5O4)nn23)cc1 (configuration not stated)	SMARCA2 act 9.2 | SMARCA2 act conf inactive | GAL4-VP16 Luc inactive
CC(=O)Nc1cccc(OCC(=O)NCCC2=CCCCC2)c1	none
COc1ccc(/C=C/c2ccncc2)cc1	none
O=C(Cc1ccccc1)Nc1nc(-c2cccs2)cs1	SMARCA2 act 11 | SMARCA2 act conf inactive | GAL4-VP16 Luc 6.4
CCOC(=O)c1cc(C)sc1/N=C/C1C(=O)CC(C)(C)CC1=O	none
Cc1nc(CNS(=O)(=O)c2ccc(F)cc2)cs1	SMARCA2 act 8.4 | SMARCA2 act conf inactive | GAL4-VP16 Luc inactive
CCOc1cc(C2NN=C(c3ccccc3)S2)ccc1OCc1ccc(F)cc1 (configuration not stated)	SMARCA2 act 14, ssDAF-12 act 1.1, hgDAF-12 ag 12 | SMARCA2 act conf inactive | GAL4-VP16 Luc 9.3
Nc1nc(Cl)cc(Nc2ccccc2Cl)n1	SMARCA2 act 9.5 | SMARCA2 act conf inactive | GAL4-VP16 Luc inactive
COCCNC(=O)c1cc(-c2ccc3c(c2)OCO3)on1	none
CCN1CC(c2ccccc2)C(c2ccc(Cl)cc2)=N1 (configuration not stated)	SMARCA2 act 8.3 | SMARCA2 act conf inactive | GAL4-VP16 Luc inactive
COc1ccc(/C(N)=N/OC(=O)c2ccc3c(c2)OCO3)cc1OC	SMARCA2 act 12 | SMARCA2 act conf 9.7 | GAL4-VP16 Luc 17
CCc1ccc(OCC(=O)N/N=C/c2cc([N+](=O)[O-])ccc2N2CCOCC2)cc1	none
COc1cccc2cc(NC(=O)C3CCCCC3)c(=O)oc12	SMARCA2 act 12 | SMARCA2 act conf 7.8 | GAL4-VP16 Luc 10
Cc1cc(C)nc(NC(=O)/C=C/c2ccc(Cl)cc2Cl)c1	none
COc1ccc(OC)c(/C=N/N=C(\N)c2nonc2N)c1	none
Nc1nc(SCC(=O)N2CCCc3ccccc32)[nH]c(=O)c1-c1ccccc1	SMARCA2 act 10.6 | SMARCA2 act conf inactive | GAL4-VP16 Luc inactive
COc1cc(Cl)nn(-c2ccccc2)c1=O	SMARCA2 act 11 | SMARCA2 act conf inactive | GAL4-VP16 Luc inactive
CCOc1ccc(OCc2ccc(C(=O)N3CCc4ccccc4C3)o2)cc1	SMARCA2 act 13 | SMARCA2 act conf inactive | GAL4-VP16 Luc inactive
O=C1C=CC(=O)N1N(c1ccccc1)c1ccccc1	none
COc1ccc(-c2nc(CS(=O)CC(=O)NCc3ccc(C)cc3)c(C)o2)cc1OC (configuration not stated)	none (no result: SMARCA2 act, DAX1 inh-2, ssDAF-12 act, hcDAF12 agonist, hgDAF-12 ag)
Cc1ccc(NC(=O)C2CCN(S(=O)(=O)c3ccc(C(C)(C)C)cc3)CC2)cc1S(=O)(=O)N1CCOCC1	SMARCA2 act 8.4 | SMARCA2 act conf inactive | GAL4-VP16 Luc inactive
Brc1ccccc1-n1nnc(-c2nccs2)n1	SMARCA2 act 8.3 | SMARCA2 act conf inactive | GAL4-VP16 Luc 16.0
O=C(NC1CCCC1)C1C(c2ccc(C(F)(F)F)cc2)=Nc2ccccc2N1C(=O)c1ccccc1 (configuration not stated)	SMARCA2 act 13, DAX1 inh-2 3.6, hcDAF12 agonist 5.7 (no result: DAX1 inh-1) | SMARCA2 act conf inactive | GAL4-VP16 Luc 5.8
Cc1cc(C(=O)NCC(c2ccco2)N(C)C)no1 (configuration not stated)	none
COc1ccccc1OCCNC(=O)c1cc(SC)ccc1Cl	none
Cc1cccc2nc(C(=O)Nc3cc(Cl)ccc3-n3cncn3)cn12	none
Cc1ccc(NC(=O)Cn2nnc(-c3ccc4c(c3)OCO4)n2)cc1F	none
COc1ccc(C(C(=O)NC2CCCC2)n2c(-c3cccs3)nc3ccccc32)cc1 (configuration not stated)	none (no result: DAX1 inh-1)
CCC(=O)Nc1ccc(NC(=O)Cc2ccccc2)cn1	SMARCA2 act 8.7 | SMARCA2 act conf inactive | GAL4-VP16 Luc inactive
Cc1noc(C)c1COc1ccc(C(=O)OCC(=O)N2CC(=O)Nc3ccccc32)cc1	none
COc1ccc(C(=O)N/C(=C/c2cccnc2)C(=O)N2CCN(C)CC2)cc1OC	none
COc1cccc(/C=N/Nc2nccnc2Cl)c1O	none
CCCOc1ccccc1N1C(=O)CC(N(O)c2ccccc2)C1=O (configuration not stated)	none
